Results as given in ChEMBL document CHEMBL2218924, “A broad activity screen in support of a chemogenomic map for kinase signalling research and drug discovery” (Biochem J, 2013).

Legend:
[1] = biological target: T1, Serine/threonine-protein kinase DCLK2 (Homo sapiens) (UniProt Q8N568); conditions: at 1 µM
T1 sequence (whole entry): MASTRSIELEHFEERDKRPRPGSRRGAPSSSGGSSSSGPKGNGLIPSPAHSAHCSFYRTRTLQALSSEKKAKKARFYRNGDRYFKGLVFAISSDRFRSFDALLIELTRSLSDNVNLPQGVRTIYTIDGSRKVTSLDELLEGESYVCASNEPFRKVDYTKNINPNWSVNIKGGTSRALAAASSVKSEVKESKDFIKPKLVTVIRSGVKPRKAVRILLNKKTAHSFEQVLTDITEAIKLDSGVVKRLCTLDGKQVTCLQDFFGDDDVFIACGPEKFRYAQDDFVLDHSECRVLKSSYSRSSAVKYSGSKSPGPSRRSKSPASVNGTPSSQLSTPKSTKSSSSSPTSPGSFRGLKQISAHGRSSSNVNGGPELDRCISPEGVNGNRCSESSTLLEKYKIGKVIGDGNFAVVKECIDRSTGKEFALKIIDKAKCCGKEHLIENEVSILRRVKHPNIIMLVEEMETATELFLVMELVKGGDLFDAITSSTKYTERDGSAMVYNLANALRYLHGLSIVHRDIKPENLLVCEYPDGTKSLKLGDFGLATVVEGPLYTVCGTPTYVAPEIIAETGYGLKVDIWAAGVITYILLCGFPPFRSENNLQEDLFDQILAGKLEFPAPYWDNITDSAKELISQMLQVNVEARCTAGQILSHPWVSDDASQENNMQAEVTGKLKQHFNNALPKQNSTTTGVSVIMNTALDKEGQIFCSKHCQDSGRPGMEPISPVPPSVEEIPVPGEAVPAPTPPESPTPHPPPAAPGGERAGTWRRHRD

[2] = biological target: T1, Serine/threonine-protein kinase DCLK2 (Homo sapiens); conditions: at 10 µM
[3] = biological target: T2, Myotonin-protein kinase (Homo sapiens) (UniProt Q09013); conditions: at 1 µM
T2 sequence (whole entry): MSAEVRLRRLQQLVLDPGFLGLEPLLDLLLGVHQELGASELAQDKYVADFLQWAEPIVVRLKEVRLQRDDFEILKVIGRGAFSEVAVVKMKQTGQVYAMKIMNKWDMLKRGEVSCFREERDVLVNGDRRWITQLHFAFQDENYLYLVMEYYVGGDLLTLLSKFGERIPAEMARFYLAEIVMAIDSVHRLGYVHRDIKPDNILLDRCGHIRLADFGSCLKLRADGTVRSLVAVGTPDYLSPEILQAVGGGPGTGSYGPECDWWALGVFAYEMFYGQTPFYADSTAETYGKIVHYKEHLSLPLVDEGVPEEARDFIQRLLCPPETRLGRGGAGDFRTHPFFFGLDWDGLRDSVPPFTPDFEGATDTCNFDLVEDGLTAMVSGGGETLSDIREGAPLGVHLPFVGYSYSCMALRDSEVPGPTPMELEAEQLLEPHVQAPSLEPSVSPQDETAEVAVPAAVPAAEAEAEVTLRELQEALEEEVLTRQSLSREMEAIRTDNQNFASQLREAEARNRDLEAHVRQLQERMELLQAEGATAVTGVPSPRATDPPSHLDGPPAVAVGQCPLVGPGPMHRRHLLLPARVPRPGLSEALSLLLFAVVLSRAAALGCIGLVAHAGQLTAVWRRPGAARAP

[4] = biological target: T2, Myotonin-protein kinase (Homo sapiens); conditions: at 10 µM
[5] = biological target: T3, Serine/threonine-protein kinase 17A (Homo sapiens) (UniProt Q9UEE5); conditions: at 10 µM
T3 sequence (whole entry): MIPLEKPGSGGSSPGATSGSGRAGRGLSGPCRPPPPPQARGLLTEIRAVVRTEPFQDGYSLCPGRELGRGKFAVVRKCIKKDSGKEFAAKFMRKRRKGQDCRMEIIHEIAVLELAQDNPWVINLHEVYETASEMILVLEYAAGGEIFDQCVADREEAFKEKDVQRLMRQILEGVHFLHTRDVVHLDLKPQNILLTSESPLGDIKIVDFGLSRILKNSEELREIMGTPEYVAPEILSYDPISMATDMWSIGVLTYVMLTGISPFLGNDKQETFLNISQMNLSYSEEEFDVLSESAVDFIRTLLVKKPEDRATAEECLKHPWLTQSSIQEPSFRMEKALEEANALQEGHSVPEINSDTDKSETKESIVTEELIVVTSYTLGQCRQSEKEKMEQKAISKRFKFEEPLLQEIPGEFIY

[6] = biological target: T4, Dual specificity tyrosine-phosphorylation-regulated kinase 2 (Homo sapiens) (UniProt Q92630); conditions: at 1 µM
T4 sequence (whole entry): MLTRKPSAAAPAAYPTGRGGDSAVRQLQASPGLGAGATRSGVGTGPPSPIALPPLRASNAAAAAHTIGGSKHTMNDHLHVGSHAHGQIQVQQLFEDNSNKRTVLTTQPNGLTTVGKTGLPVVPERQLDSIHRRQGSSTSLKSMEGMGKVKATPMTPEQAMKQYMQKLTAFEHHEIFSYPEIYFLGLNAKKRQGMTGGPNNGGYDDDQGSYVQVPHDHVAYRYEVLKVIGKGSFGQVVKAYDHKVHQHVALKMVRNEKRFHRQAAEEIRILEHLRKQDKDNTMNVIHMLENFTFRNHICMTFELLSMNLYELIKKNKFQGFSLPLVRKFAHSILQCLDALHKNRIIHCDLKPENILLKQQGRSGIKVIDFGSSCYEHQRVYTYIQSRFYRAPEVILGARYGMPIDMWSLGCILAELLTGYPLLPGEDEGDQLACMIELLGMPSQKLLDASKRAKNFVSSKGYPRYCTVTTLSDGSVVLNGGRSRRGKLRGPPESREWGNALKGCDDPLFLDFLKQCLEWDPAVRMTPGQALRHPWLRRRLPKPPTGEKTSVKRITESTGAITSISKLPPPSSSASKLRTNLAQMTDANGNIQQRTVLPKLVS

[7] = biological target: T4, Dual specificity tyrosine-phosphorylation-regulated kinase 2 (Homo sapiens); conditions: at 10 µM
[8] = biological target: Epidermal growth factor receptor (Homo sapiens) (UniProt P00533); conditions: at 10 µM
[9] = biological target: T5, Ephrin type-A receptor 1 (Homo sapiens) (UniProt P21709); conditions: at 1 µM
T5 sequence (whole entry): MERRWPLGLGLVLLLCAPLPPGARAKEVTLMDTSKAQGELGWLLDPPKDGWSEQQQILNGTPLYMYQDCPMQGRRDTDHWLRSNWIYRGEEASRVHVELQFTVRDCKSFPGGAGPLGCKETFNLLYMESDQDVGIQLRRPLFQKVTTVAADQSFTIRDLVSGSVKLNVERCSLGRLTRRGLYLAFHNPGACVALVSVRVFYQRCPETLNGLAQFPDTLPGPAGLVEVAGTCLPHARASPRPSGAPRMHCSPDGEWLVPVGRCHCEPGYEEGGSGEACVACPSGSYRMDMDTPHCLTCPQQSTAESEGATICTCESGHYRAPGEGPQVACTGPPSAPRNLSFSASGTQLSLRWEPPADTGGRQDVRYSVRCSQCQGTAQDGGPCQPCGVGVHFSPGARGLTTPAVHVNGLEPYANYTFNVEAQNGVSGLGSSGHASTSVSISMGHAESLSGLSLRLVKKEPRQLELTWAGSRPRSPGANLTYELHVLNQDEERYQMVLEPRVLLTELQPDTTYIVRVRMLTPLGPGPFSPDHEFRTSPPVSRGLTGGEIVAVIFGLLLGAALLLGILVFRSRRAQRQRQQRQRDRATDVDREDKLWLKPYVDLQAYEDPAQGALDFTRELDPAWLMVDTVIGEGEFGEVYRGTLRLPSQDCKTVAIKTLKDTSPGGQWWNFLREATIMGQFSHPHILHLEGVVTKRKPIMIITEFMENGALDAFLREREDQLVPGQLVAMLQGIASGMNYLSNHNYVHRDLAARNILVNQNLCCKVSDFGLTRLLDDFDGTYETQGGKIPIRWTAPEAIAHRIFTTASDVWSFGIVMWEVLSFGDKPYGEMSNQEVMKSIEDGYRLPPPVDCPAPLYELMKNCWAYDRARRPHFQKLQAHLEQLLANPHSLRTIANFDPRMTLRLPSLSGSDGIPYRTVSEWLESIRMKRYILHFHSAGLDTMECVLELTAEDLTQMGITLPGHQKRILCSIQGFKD

[10] = biological target: T5, Ephrin type-A receptor 1 (Homo sapiens); conditions: at 10 µM
[11] = biological target: T3, Serine/threonine-protein kinase 17A (Homo sapiens); conditions: at 1 µM
[12] = biological target: T6, Ephrin type-A receptor 3 (Homo sapiens) (UniProt P29320); conditions: at 1 µM
T6 sequence (whole entry): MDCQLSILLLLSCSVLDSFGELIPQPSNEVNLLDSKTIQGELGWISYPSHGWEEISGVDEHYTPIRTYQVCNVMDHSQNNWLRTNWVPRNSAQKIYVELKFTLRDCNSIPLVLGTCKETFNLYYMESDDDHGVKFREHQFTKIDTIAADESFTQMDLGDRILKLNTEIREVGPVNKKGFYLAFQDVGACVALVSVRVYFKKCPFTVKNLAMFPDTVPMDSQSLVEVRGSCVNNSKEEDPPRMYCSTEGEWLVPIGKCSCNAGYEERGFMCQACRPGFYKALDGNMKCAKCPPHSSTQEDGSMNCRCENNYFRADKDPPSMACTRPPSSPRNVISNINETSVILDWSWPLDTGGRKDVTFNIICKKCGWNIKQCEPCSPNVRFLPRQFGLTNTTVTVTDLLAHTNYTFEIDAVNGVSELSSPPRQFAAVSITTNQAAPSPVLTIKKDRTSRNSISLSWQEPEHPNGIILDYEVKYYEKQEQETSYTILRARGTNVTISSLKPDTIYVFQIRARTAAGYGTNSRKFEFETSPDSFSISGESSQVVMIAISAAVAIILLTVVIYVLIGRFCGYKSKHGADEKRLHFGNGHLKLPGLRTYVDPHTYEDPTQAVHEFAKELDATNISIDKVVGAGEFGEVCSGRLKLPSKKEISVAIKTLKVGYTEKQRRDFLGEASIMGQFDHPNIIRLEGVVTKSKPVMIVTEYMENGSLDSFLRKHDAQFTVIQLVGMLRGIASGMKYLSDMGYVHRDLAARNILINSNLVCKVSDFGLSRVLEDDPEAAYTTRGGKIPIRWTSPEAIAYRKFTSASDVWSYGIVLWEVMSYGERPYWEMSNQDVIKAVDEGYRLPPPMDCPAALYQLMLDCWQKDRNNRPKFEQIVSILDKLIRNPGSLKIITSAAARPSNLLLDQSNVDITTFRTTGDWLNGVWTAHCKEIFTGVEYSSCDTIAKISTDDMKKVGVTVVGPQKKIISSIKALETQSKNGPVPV

[13] = biological target: Death-associated protein kinase 2 (Homo sapiens) (UniProt Q9UIK4); conditions: at 1 µM
[14] = biological target: Death-associated protein kinase 2 (Homo sapiens) (UniProt Q9UIK4); conditions: at 10 µM

Death-associated protein kinase 2 (Homo sapiens), sequence (Q9UIK4 whole entry, looked up): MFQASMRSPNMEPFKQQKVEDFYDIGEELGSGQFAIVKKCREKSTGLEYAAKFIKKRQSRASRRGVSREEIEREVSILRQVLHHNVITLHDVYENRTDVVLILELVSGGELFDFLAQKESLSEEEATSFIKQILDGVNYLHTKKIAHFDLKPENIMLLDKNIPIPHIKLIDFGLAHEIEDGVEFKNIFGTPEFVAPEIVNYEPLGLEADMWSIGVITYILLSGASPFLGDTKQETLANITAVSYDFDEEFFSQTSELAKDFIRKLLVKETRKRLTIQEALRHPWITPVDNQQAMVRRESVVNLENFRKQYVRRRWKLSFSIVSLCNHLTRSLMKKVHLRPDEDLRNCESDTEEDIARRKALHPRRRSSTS
Epidermal growth factor receptor (Homo sapiens), sequence (P00533 whole entry): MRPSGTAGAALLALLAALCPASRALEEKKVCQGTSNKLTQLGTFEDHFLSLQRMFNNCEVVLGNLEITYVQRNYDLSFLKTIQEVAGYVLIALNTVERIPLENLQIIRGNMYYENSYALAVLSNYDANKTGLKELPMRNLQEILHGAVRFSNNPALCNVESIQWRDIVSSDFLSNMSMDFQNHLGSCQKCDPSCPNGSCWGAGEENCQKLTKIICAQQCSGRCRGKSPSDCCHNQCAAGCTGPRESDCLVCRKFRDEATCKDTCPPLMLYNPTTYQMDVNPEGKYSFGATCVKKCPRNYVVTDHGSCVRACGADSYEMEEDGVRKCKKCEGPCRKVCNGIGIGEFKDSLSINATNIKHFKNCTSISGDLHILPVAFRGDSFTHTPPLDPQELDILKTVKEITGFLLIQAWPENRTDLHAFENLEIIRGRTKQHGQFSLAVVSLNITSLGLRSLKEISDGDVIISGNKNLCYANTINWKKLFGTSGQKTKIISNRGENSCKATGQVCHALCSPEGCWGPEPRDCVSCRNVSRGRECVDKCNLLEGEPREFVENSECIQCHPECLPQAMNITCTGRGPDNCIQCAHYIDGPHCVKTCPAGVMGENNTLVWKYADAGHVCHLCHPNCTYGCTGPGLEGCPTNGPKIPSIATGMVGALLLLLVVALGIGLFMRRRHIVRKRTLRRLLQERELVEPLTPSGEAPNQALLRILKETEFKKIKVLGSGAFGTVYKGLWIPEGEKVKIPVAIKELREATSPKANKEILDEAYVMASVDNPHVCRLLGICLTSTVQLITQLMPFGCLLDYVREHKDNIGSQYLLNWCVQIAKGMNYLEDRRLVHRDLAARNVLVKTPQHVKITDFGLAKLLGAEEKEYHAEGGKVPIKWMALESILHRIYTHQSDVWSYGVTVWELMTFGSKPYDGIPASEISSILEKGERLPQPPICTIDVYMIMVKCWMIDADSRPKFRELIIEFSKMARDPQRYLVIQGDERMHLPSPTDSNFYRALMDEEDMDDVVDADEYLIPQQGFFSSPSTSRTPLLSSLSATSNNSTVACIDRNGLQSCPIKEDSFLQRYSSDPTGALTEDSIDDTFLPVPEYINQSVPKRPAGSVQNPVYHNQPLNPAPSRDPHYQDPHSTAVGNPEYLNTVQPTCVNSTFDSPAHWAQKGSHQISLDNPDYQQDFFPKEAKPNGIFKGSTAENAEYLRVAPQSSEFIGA

`O=C1NC(=O)C(c2cn(CCCn3ccnc3)c3ccccc23)=C1Nc1ccccc1` showed a residual activity [1] of 100%, a residual activity [2] of 79% and a residual activity [3] of 120%. For the same molecule, the residual activity [4] was 124%.
In the case of `Nc1nccc(-c2c(-c3ccc(F)cc3)ncn2C2CCNCC2)n1`, the residual activity [3] is reported as 129%, the residual activity [4] is reported as 83% and the residual activity [5] is reported as 21%. For the same molecule, the residual activity [6] was 83%, the residual activity [7] was 40% and the residual activity [8] was 84%. For the same molecule, the residual activity [9] was 119% and the residual activity [10] was 45%.
Molecule `O=C1Cc2c([nH]c3ccc(Br)cc23)-c2ccccc2N1` has a residual activity [3] of 97%, a residual activity [4] of 83% and a residual activity [11] of 76%. It also gave a residual activity [5] of 39%, a residual activity [6] of 92% and a residual activity [7] of 45%. It also gave a residual activity [9] of 91%, a residual activity [10] of 78% and a residual activity [12] of 83%.
For `COc1cc2c(cc1OC)-c1n[nH]c(Nc3cccc(F)c3)c1C2`, the residual activity [13] was 99%, the residual activity [14] was 107% and the residual activity [1] was 109%. It also gave a residual activity [2] of 132%, a residual activity [4] of 136% and a residual activity [5] of 53%. For the same molecule, the residual activity [10] was 34% and the residual activity [12] was 83%.
Work on `O=C(c1cc2cc(O)ccc2[nH]1)c1cc2cc(O)ccc2[nH]1` yielded a residual activity [14] of 73%, a residual activity [1] of 70% and a residual activity [2] of 59%. It also gave a residual activity [3] of 120%, a residual activity [4] of 122% and a residual activity [11] of 13%. For the same molecule, the residual activity [5] was 2%, the residual activity [6] was 81% and the residual activity [7] was 47%. For the same molecule, the residual activity [9] was 83% and the residual activity [10] was 47%.
